# Data reported in the supplement of paper PMC7411054.
# Counter-ions that a name gives are not always drawn.
# Key:
# Details in all cases: treatment time: 24 h
# [1] = system: HepG2-ACTB-RAB5A; test: lowest phenotypically active concentration; higher = less potent
# How it was run: (§1)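 Phenotypic activity depended on meeting both a deviation and a reproducibility criterion. The fifteen gene-edited A549, HepG2 and WPMY1 reporter lines were treated at 0.3, 1, 3 or 9 µM for 24 h, four wells each, then imaged live with features normalised to solvent control wells. Deviation required ≥3 of 4 wells past the 95th percentile of control Euclidean distances, and reproducibility a median replicate Pearson correlation above the 95th percentile of non-replicates.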
# [2] = system: WPMY1-GM130-SQSTM1; test: as above
# How it was run: as §1
# [3] = system: A549-ACTB-RAB5A; test: phenotypically active (imaging signature differs from DMSO and reproducible) at any of 0.3-9 uM (binary (1 = active, 0 = inactive)); higher = active
# How it was run: as §1
# [4] = system: A549-CANX-COX4; test: as above
# How it was run: as §1
# [5] = system: A549-GM130-SQSTM1; test: as above
# How it was run: as §1
# [6] = system: A549-TP53BP1-CLTA; test: as above
# How it was run: as §1
# [7] = system: A549-TUBA1B-RELA; test: as above
# How it was run: as §1
# [8] = system: HepG2-ACTB-RAB5A; test: as above
# How it was run: as §1
# [9] = system: HepG2-CANX-COX4; test: as above
# How it was run: as §1
# [10] = system: HepG2-GM130-SQSTM1; test: as above
# How it was run: as §1
# [11] = system: HepG2-TP53BP1-CLTA; test: as above
# How it was run: as §1
# [12] = system: HepG2-TUBA1B-RELA; test: as above
# How it was run: as §1
# [13] = system: WPMY1-ACTB-RAB5A; test: as above
# How it was run: as §1
# [14] = system: WPMY1-CANX-COX4; test: as above
# How it was run: as §1
# [15] = system: WPMY1-GM130-SQSTM1; test: as above
# How it was run: as §1
# [16] = system: WPMY1-TP53BP1-CLTA; test: as above
# How it was run: as §1
# [17] = system: WPMY1-TUBA1B-RELA; test: as above
# How it was run: as §1
# [18] = system: A549-ACTB-RAB5A; test: lowest phenotypically active concentration; higher = less potent
# How it was run: as §1
# [19] = system: A549-GM130-SQSTM1; test: as above
# How it was run: as §1
# [20] = system: A549-TUBA1B-RELA; test: as above
# How it was run: as §1
compound,measurement,setting,value
COC(=O)C1=CO[C@@H](C)[C@H]2CN3CCc4c([nH]c5ccccc45)[C@@H]3C[C@H]12 [Ajmalicine hydrochloride],lowest phenotypically active concentration,[1],9 µM
same,lowest phenotypically active concentration,[2],3 µM
same,phenotypically active,[3],0 (inactive)
same,phenotypically active,[4],1 (active)
same,phenotypically active,[5],0 (inactive)
same,phenotypically active,[6],0 (inactive)
same,phenotypically active,[7],0 (inactive)
same,phenotypically active,[8],1 (active)
same,phenotypically active,[9],1 (active)
same,phenotypically active,[10],0 (inactive)
same,phenotypically active,[11],1 (active)
same,phenotypically active,[12],0 (inactive)
same,phenotypically active,[13],0 (inactive)
same,phenotypically active,[14],1 (active)
same,phenotypically active,[15],1 (active)
same,phenotypically active,[16],0 (inactive)
same,phenotypically active,[17],0 (inactive)
CC(C)(C)c1ccc(S(=O)(=O)/C=C/C#N)cc1,lowest phenotypically active concentration,[18],9 µM
same,lowest phenotypically active concentration,[2],9 µM
same,phenotypically active,[3],1 (active)
same,phenotypically active,[4],0 (inactive)
same,phenotypically active,[5],0 (inactive)
same,phenotypically active,[6],0 (inactive)
same,phenotypically active,[7],0 (inactive)
same,phenotypically active,[8],0 (inactive)
same,phenotypically active,[9],0 (inactive)
same,phenotypically active,[10],1 (active)
same,phenotypically active,[11],0 (inactive)
same,phenotypically active,[12],1 (active)
same,phenotypically active,[13],0 (inactive)
same,phenotypically active,[14],1 (active)
same,phenotypically active,[15],1 (active)
same,phenotypically active,[16],1 (active)
same,phenotypically active,[17],0 (inactive)
CC(=O)N1CCN(c2ccc(OC[C@H]3CO[C@](Cn4ccnc4)(c4ccc(Cl)cc4Cl)O3)cc2)CC1 [Ketoconazole],lowest phenotypically active concentration,[18],9 µM
same,lowest phenotypically active concentration,[2],9 µM
same,phenotypically active,[3],1 (active)
same,phenotypically active,[4],0 (inactive)
same,phenotypically active,[5],0 (inactive)
same,phenotypically active,[6],0 (inactive)
same,phenotypically active,[7],0 (inactive)
same,phenotypically active,[8],0 (inactive)
same,phenotypically active,[9],0 (inactive)
same,phenotypically active,[10],0 (inactive)
same,phenotypically active,[11],0 (inactive)
same,phenotypically active,[12],0 (inactive)
same,phenotypically active,[13],0 (inactive)
same,phenotypically active,[14],0 (inactive)
same,phenotypically active,[15],1 (active)
same,phenotypically active,[16],0 (inactive)
same,phenotypically active,[17],0 (inactive)
CCCOc1ccn2c(C(C)=O)cc(-c3ccccc3S(C)(=O)=O)c2c1,lowest phenotypically active concentration,[19],9 µM
same,phenotypically active,[3],0 (inactive)
same,phenotypically active,[4],0 (inactive)
same,phenotypically active,[5],1 (active)
same,phenotypically active,[6],0 (inactive)
same,phenotypically active,[7],0 (inactive)
same,phenotypically active,[8],0 (inactive)
same,phenotypically active,[9],0 (inactive)
same,phenotypically active,[10],0 (inactive)
same,phenotypically active,[11],0 (inactive)
same,phenotypically active,[12],0 (inactive)
same,phenotypically active,[13],0 (inactive)
same,phenotypically active,[14],0 (inactive)
same,phenotypically active,[15],0 (inactive)
same,phenotypically active,[16],0 (inactive)
same,phenotypically active,[17],0 (inactive)
Cc1cccc(CN2CCN(C(c3ccccc3)c3ccc(Cl)cc3)CC2)c1 (stereo not drawn) [Meclizine dihydrochloride],lowest phenotypically active concentration,[18],9 µM
same,phenotypically active,[3],1 (active)
same,phenotypically active,[4],0 (inactive)
same,phenotypically active,[5],0 (inactive)
same,phenotypically active,[6],0 (inactive)
same,phenotypically active,[7],0 (inactive)
same,phenotypically active,[8],0 (inactive)
same,phenotypically active,[9],0 (inactive)
same,phenotypically active,[10],0 (inactive)
same,phenotypically active,[11],0 (inactive)
same,phenotypically active,[12],1 (active)
same,phenotypically active,[13],0 (inactive)
same,phenotypically active,[14],0 (inactive)
same,phenotypically active,[15],0 (inactive)
same,phenotypically active,[16],0 (inactive)
same,phenotypically active,[17],0 (inactive)
CC(=O)S[C@@H]1CC2=CC(=O)CC[C@]2(C)[C@H]2CC[C@@]3(C)[C@@H](CC[C@@]34CCC(=O)O4)[C@H]12 [spironolactone],lowest phenotypically active concentration,[18],9 µM
same,lowest phenotypically active concentration,[2],9 µM
same,phenotypically active,[3],1 (active)
same,phenotypically active,[4],0 (inactive)
same,phenotypically active,[5],0 (inactive)
same,phenotypically active,[6],0 (inactive)
same,phenotypically active,[7],0 (inactive)
same,phenotypically active,[8],0 (inactive)
same,phenotypically active,[9],0 (inactive)
same,phenotypically active,[10],0 (inactive)
same,phenotypically active,[11],0 (inactive)
same,phenotypically active,[12],0 (inactive)
same,phenotypically active,[13],0 (inactive)
same,phenotypically active,[14],0 (inactive)
same,phenotypically active,[15],1 (active)
same,phenotypically active,[16],0 (inactive)
same,phenotypically active,[17],0 (inactive)
O=c1c(-c2ccc(O)cc2)coc2cc(O)cc(O)c12 [Genistein],lowest phenotypically active concentration,[19],9 µM
same,lowest phenotypically active concentration,[20],9 µM
same,phenotypically active,[3],0 (inactive)
same,phenotypically active,[4],0 (inactive)
same,phenotypically active,[5],1 (active)
same,phenotypically active,[6],1 (active)
same,phenotypically active,[7],1 (active)
same,phenotypically active,[8],0 (inactive)
same,phenotypically active,[9],0 (inactive)
same,phenotypically active,[10],0 (inactive)
same,phenotypically active,[11],0 (inactive)
same,phenotypically active,[12],0 (inactive)
same,phenotypically active,[13],1 (active)
same,phenotypically active,[14],1 (active)
same,phenotypically active,[15],0 (inactive)
same,phenotypically active,[16],1 (active)
same,phenotypically active,[17],1 (active)
CC(=O)C1=C(O)[C@]2(C)C(=CC1=O)Oc1c(C(C)=O)c(O)c(C)c(O)c12 [(+)-Usnic acid],lowest phenotypically active concentration,[19],9 µM
same,phenotypically active,[3],0 (inactive)
same,phenotypically active,[4],0 (inactive)
same,phenotypically active,[5],1 (active)
same,phenotypically active,[6],0 (inactive)
same,phenotypically active,[7],0 (inactive)
same,phenotypically active,[8],0 (inactive)
same,phenotypically active,[9],0 (inactive)
same,phenotypically active,[10],0 (inactive)
same,phenotypically active,[11],0 (inactive)
same,phenotypically active,[12],0 (inactive)
same,phenotypically active,[13],0 (inactive)
same,phenotypically active,[14],0 (inactive)
same,phenotypically active,[15],0 (inactive)
same,phenotypically active,[16],0 (inactive)
same,phenotypically active,[17],0 (inactive)
C[C@@H]1CCN(C(=O)CC#N)C[C@@H]1N(C)c1ncnc2[nH]ccc12,lowest phenotypically active concentration,[18],9 µM
same,phenotypically active,[3],1 (active)
same,phenotypically active,[4],0 (inactive)
same,phenotypically active,[5],0 (inactive)
same,phenotypically active,[6],0 (inactive)
same,phenotypically active,[7],0 (inactive)
same,phenotypically active,[8],0 (inactive)
same,phenotypically active,[9],1 (active)
same,phenotypically active,[10],1 (active)
same,phenotypically active,[11],1 (active)
same,phenotypically active,[12],0 (inactive)
same,phenotypically active,[13],0 (inactive)
same,phenotypically active,[14],0 (inactive)
same,phenotypically active,[15],0 (inactive)
same,phenotypically active,[16],0 (inactive)
same,phenotypically active,[17],0 (inactive)
COc1ccc(-n2c(SCCCN3C(=O)c4cccc5cccc(c45)C3=O)nnc2-c2ccncc2)cc1,lowest phenotypically active concentration,[19],3 µM
same,lowest phenotypically active concentration,[20],3 µM
same,phenotypically active,[3],0 (inactive)
same,phenotypically active,[4],0 (inactive)
same,phenotypically active,[5],1 (active)
same,phenotypically active,[6],0 (inactive)
same,phenotypically active,[7],1 (active)
same,phenotypically active,[8],0 (inactive)
same,phenotypically active,[9],0 (inactive)
same,phenotypically active,[10],0 (inactive)
same,phenotypically active,[11],0 (inactive)
same,phenotypically active,[12],0 (inactive)
same,phenotypically active,[13],0 (inactive)
same,phenotypically active,[14],0 (inactive)
same,phenotypically active,[15],0 (inactive)
same,phenotypically active,[16],0 (inactive)
same,phenotypically active,[17],0 (inactive)
N=C1NC(=O)/C(=C\c2ccc(O)cc2)S1 [Mirin],lowest phenotypically active concentration,[18],9 µM
same,phenotypically active,[3],1 (active)
same,phenotypically active,[4],0 (inactive)
same,phenotypically active,[5],0 (inactive)
same,phenotypically active,[6],0 (inactive)
same,phenotypically active,[7],0 (inactive)
same,phenotypically active,[8],0 (inactive)
same,phenotypically active,[9],0 (inactive)
same,phenotypically active,[10],0 (inactive)
same,phenotypically active,[11],0 (inactive)
same,phenotypically active,[12],0 (inactive)
same,phenotypically active,[13],1 (active)
same,phenotypically active,[14],0 (inactive)
same,phenotypically active,[15],0 (inactive)
same,phenotypically active,[16],0 (inactive)
same,phenotypically active,[17],0 (inactive)
Cn1c(=O)c2nc[nH]c2n(C)c1=O [theophylline],lowest phenotypically active concentration,[19],9 µM
same,phenotypically active,[3],0 (inactive)
same,phenotypically active,[4],0 (inactive)
same,phenotypically active,[5],1 (active)
same,phenotypically active,[6],0 (inactive)
same,phenotypically active,[7],0 (inactive)
same,phenotypically active,[8],0 (inactive)
same,phenotypically active,[9],0 (inactive)
same,phenotypically active,[10],0 (inactive)
same,phenotypically active,[11],0 (inactive)
same,phenotypically active,[12],0 (inactive)
same,phenotypically active,[13],0 (inactive)
same,phenotypically active,[14],0 (inactive)
same,phenotypically active,[15],0 (inactive)
same,phenotypically active,[16],0 (inactive)
same,phenotypically active,[17],0 (inactive)
